# From PubChem BioAssay (NCATS)
# Results filed as inconclusive are left out. Where a call stands in place of a potency, no number is given. The source made the active and inactive calls. Calls follow the shape of the dose curve; as a rule, active = well fitted curve in the direction sought with a large enough effect; inconclusive = small, poorly fitted or top-dose-only effect, or another doubt; inactive = no such curve, though single readings can be large; an effect the other way counts as inactive or inconclusive.
# Assays:
# [1] = qHTS Screen of the MIPE 4.0 Collection Against Ewings Sarcoma (RDES) (AID 1259252); also: nearly all actives have a fitted effect of over 35% in size; also: potency is read from the fitted curve at half-maximal effect
# Outline: (§1)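 CellTiter-Glo luminescence after 48 h compound exposure (titration) gave viability; percent activity used DMSO-treated cells as no inhibition and medium-only wells as full inhibition. Cells grown in RPMI/5% FBS, dosed 4 h post-seeding.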
# [2] = qHTS Screen of the MIPE 4.0 Collection Against Ewings Sarcoma (TC71) (AID 1259253); also: nearly all actives have a fitted effect of over 40% in size; also: potency is read from the fitted curve at half-maximal effect
# Outline: as §1
# [3] = P-glycoprotein substrates identified in KB-3-1 adenocarcinoma cell line, qHTS therapeutic library screen (AID 1346986); also: nearly all actives have a fitted effect of over 60% in size
# Outline: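 Counter-screen: cherry-picked hits retested in the KB pair and in HEK-293 pcDNA/MDR-19 cells ± tariquidar. Primary screen used 72 h CellTiter-Glo viability in KB-3-1 and KB-8-5-11.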
# [4] = P-glycoprotein substrates identified in KB-8-5-11 adenocarcinoma cell line, qHTS therapeutic library screen (AID 1346987); also: nearly all actives have a fitted effect of over 65% in size
# Outline: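 P-gp-mediated resistance screen: KB-8-5-11 cells treated 72 h with compounds in dose-response. CellTiter-Glo viability.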
# [5] = NS1 protein of Zika virus - qHTS assay to identify small molecule inhibitors in human HEK 293 cells (AID 1347053); also: nearly all actives have a fitted effect of over 55% in size; also: potency is read from the fitted curve at half-maximal effect
# Outline: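 Inhibition of NS1 expression was scored in HEK 293 cells given compound 1 h ahead of MR766 virus (MOI = 0.5). Following 24 h at 37 C, two anti-NS1 antibodies generated a TR-FRET signal, scaled between uninfected and infected controls.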
# [6] = qHTS Screen of the MIPE 4.0 Collection Against Ewings Sarcoma (EW8) (AID 1259255); also: nearly all actives have a fitted effect of over 35% in size; also: potency is read from the fitted curve at half-maximal effect
# Outline: as §1
# [7] = qHTS Screen of the MIPE 4.0 Collection Against Ewings Sarcoma (TC32) (AID 1259256); also: nearly all actives have a fitted effect of over 45% in size; also: potency is read from the fitted curve at half-maximal effect
# Outline: as §1
# [8] = qHTS assay to identify small molecule inhibitors of chordoma cells - UCH-2 (AID 1259356); also: series mostly up to about 46 µM
# [9] = Identifying Small Molecule Inhibitors of Pancreatic Cancer Stem Cells (Panc1, Adherent) (AID 1259362); settings: Potency: viability; also: potency is read from the fitted curve at half-maximal effect
# Outline: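 Pre-formed 14-day tumor spheroids or adherent cells dosed and incubated 48 h, 37C, 5% CO2. Viability assessed by CellTiter-Glo.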
# [10] = Identifying Small Molecule Inhibitors of Pancreatic Cancer Stem Cells (A2780, Spheroid) (AID 1259357); settings: Potency: A2780 spheroid viability;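 also: compound exposure lasted 48 h before the ATP luminescence read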
# Outline: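 After a 4 h attachment period, compounds were pinned into wells and cultures held 48 h under standard incubator conditions. Viability was then measured as CellTiter-Glo luminescence following 10 min at room temperature.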
# [11] = Identifying Small Molecule Inhibitors of Pancreatic Cancer Stem Cells (SN12C, Adherent) (AID 1259358);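 also: cell survival measured after 48 h of compound exposure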; also: potency is read from the fitted curve at half-maximal effect
# Outline: (§2)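 Cytotoxicity read by CellTiter-Glo luminescence after 48 h compound exposure at 37C; percent activity scaled between DMSO-treated cells and cell-free wells. Spheroid formats used cells pre-formed 14 days in stem cell media on hydrogel.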
# [12] = Identifying Small Molecule Inhibitors of Pancreatic Cancer Stem Cells (A278, Adherent) (AID 1259361); also: nearly all actives have a fitted effect of over 35% in size
# Outline: as §2
structure (smiles),measurement,setting,value
CCCCCCCCCCCCCCCC(=O)O[C@H]1[C@@H](O)[C@@H](O)[C@@H]([C@H](NC(=O)[C@@H]2C[C@@H](CCC)CN2C)[C@H](C)Cl)O[C@@H]1SC,Potency,[1],inactive
same,Potency,[2],13.2 µM (active)
same,Potency,[3],inactive
same,Potency,[4],inactive
same,Potency,[5],inactive
CC[C@H](C)C(=O)O[C@H]1C[C@H](O)C=C2C=C[C@H](C)[C@H](CC[C@@H](O)C[C@@H](O)CC(=O)O)[C@H]21,Potency,[1],inactive
same,Potency,[6],inactive
same,Potency,[7],20.9 µM (active)
same,outcome,[8],inactive
same,Potency,[4],inactive
Cc1nc(NC(=O)N2CCC[C@@H]2C(N)=O)sc1-c1csc(C(C)(C)C)n1,Potency,[1],5.26 µM (active)
same,Potency,[2],6.62 µM (active)
same,Potency,[7],6.62 µM (active)
same,Potency,[5],inactive
CN1CC(=O)N2C(Cc3c([nH]c4ccccc34)[C@H]2c2ccc3c(c2)OCO3)C1=O (stereo partly drawn),Potency,[1],inactive
same,Potency,[6],inactive
same,Potency,[7],inactive
same,outcome,[8],inactive
CS(=O)(=O)c1ccc(C2=C(c3ccccc3)C(=O)OC2)cc1,Potency,[1],inactive
same,Potency,[2],18.7 µM (active)
same,outcome,[8],inactive
same,Potency,[4],inactive
same,Potency,[5],inactive
CCC[C@H](Nc1nc(-c2ccc(NC(=O)NCC)c(OC)c2)ncc1C)c1cccnc1,Potency,[1],0.0093 µM (active)
same,Potency,[2],0.0093 µM (active)
same,Potency,[7],inactive
same,Potency,[5],9.3 nM (active)
COc1ccc2cc1Oc1ccc(cc1)C[C@H]1c3cc(c(OC)cc3CCN1C)Oc1c(OC)c(OC)cc3c1[C@H](C2)N(C)CC3,Potency,[1],20.9 µM (active)
same,Potency,[2],20.9 µM (active)
same,Potency,[5],inactive
COc1ccc(CCN(C)CCCOc2ccc(S(=O)(=O)c3[nH]c4ccccc4c3C(C)C)cc2)cc1OC,Potency,[1],inactive
same,Potency,[2],inactive
same,Potency,[9],26.4 µM (active)
same,Potency,[4],inactive
same,Potency,[5],inactive
CN1C(=O)C[C@H](C(=O)N[C@@H](Cc2cnc[nH]2)C(=O)N2CCC[C@@H]2C(N)=O)NC1=O,Potency,[1],20.9 µM (active)
same,Potency,[2],20.9 µM (active)
same,Potency,[3],inactive
same,Potency,[4],inactive
same,Potency,[5],inactive
Cc1cc(OCCCS(C)(=O)=O)cc(C)c1-c1cccc(COc2ccc3c(c2)OC[C@H]3CC(=O)O)c1,Potency,[1],inactive
same,Potency,[6],20.9 µM (active)
same,Potency,[7],inactive
CC(C)(C)c1nc(-c2cccc(NS(=O)(=O)c3c(F)cccc3F)c2F)c(-c2ccnc(N)n2)s1,Potency,[1],6.62 µM (active)
same,Potency,[6],18.7 µM (active)
Cc1cccc(Nc2nc(N[C@@H]3CCCC[C@H]3N)ncc2C(N)=O)c1,Potency,[1],16.6 µM (active)
same,Potency,[2],18.7 µM (active)
same,Potency,[10],inactive
same,Potency,[11],18.7 µM (active)
same,Potency,[9],26.4 µM (active)
Cc1ccc2c(=O)c3cccc(CC(=O)O)c3oc2c1C,Potency,[1],18.7 µM (active)
same,Potency,[2],18.7 µM (active)
same,Potency,[3],inactive
same,Potency,[4],inactive
same,Potency,[5],inactive
CCOC(=O)[C@@H](N)CCC(=O)N[C@@H](CSCc1ccccc1)C(=O)N[C@@H](C(=O)OCC)c1ccccc1,Potency,[1],inactive
same,Potency,[2],inactive
same,Potency,[11],inactive
same,Potency,[9],inactive
same,Potency,[4],inactive
Clc1ccc(C2(c3ccc(-c4cn[nH]c4)cc3)CCNCC2)cc1,Potency,[1],14.8 µM (active)
same,Potency,[6],23.5 µM (active)
same,Potency,[7],20.9 µM (active)
CC=C1C2C=C(C)CC1(N)c1ccc(=O)[nH]c1C2 (stereo not drawn),Potency,[1],inactive
same,Potency,[2],23.5 µM (active)
same,Potency,[4],inactive
same,Potency,[5],inactive
OC[C@H]1O[C@@H](Oc2ccc(O)cc2)[C@H](O)[C@@H](O)[C@H]1O,Potency,[1],inactive
same,Potency,[2],18.7 µM (active)
same,Potency,[3],inactive
same,Potency,[4],inactive
same,Potency,[5],inactive
C#C[C@]1(O)CC[C@H]2[C@H]3CCc4cc(OC)ccc4[C@H]3CC[C@@]21C,Potency,[1],20.9 µM (active)
same,Potency,[2],29.6 µM (active)
same,Potency,[4],inactive
same,Potency,[5],inactive
O=C1C(CCC(O)c2ccc(F)cc2)C(c2ccc(O)cc2)N1c1ccc(F)cc1 (stereo not drawn),Potency,[1],inactive
same,Potency,[6],inactive
same,Potency,[7],inactive
same,Potency,[10],inactive
same,Potency,[11],inactive
same,Potency,[4],inactive
CCC[C@H](N[C@@H](C)C(=O)N1[C@@H]2CCCC[C@H]2C[C@H]1C(=O)O)C(=O)OCC,Potency,[1],inactive
same,Potency,[2],14.8 µM (active)
same,Potency,[7],inactive
same,Potency,[5],inactive
Cn1cc(-c2ccc3nnc(Sc4ccc5ncccc5c4)n3n2)cn1,Potency,[1],20.9 µM (active)
same,Potency,[6],inactive
same,Potency,[7],inactive
same,Potency,[11],inactive
same,IC50 (viability decrease),[12],inactive
same,Potency,[9],inactive
same,Potency,[4],inactive
same,Potency,[5],inactive
O=C(O)c1nc(=O)[nH]c(=O)[nH]1,Potency,[1],inactive
same,Potency,[6],inactive
same,Potency,[7],inactive
same,outcome,[8],inactive
same,Potency,[4],inactive
same,Potency,[5],inactive
CCNC(=O)[C@H]1O[C@@H](n2cnc3c(N)nc(NCCc4ccc(CCC(=O)O)cc4)nc32)[C@H](O)[C@H]1O,Potency,[1],inactive
same,Potency,[2],inactive
same,Potency,[4],inactive
same,Potency,[5],inactive
CN1C(=O)C(Cc2c[nH]c3ccccc23)NC1=S (stereo not drawn),Potency,[1],inactive
same,Potency,[6],inactive
same,Potency,[7],inactive
same,Potency,[10],inactive
same,Potency,[11],inactive
same,IC50 (viability decrease),[12],inactive
same,Potency,[3],inactive
same,Potency,[4],inactive
same,Potency,[5],inactive
